Growth data for 8 compounds are collected here from PubChem BioAssay (NCI).

The panel holds about 83,000 compounds, 20% with a hit somewhere; the sample as a whole holds those more often.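 How to read the values: 0–100, growth inhibition (40 = 60% inhibited); 0, no net growth; -100 to 0, cell death (-40 = 40% of starting cells died; -100 = all dead).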 A number with no mark means an inactive call. Activity calls are given as the source filed them. Rule for the calls: active = growth percent below 10; inactive = the rest.

Holding throughout (test): NCI-60 one-dose screen, 48 h (100 = growth as untreated, 0 = no growth, -100 = all killed)
One assay concerns SK-MEL-2 melanoma. Conditions: 10 µM unless noted.
The next assay has as its system EKVX NSCLC. The conditions noted are these: 10 µM unless noted.
Another assay has as its system SN12C renal. Conditions: 10 µM unless noted.
For the next assay, the system named is UO-31 renal. The conditions noted are these: 10 µM unless noted.
The next assay concerns TK-10 renal. The conditions noted are these: 10 µM unless noted.
In another assay the test system is ACHN renal. Conditions: 10 µM unless noted.
A further assay concerns CAKI-1 renal. Conditions: 10 µM.
The subject of another assay is CCRF-CEM leukemia. Conditions: 10 µM unless noted.
The subject of the next assay is MOLT-4 leukemia. Conditions: 10 µM unless noted.
For a further assay, the system named is SR leukemia. The conditions noted are these: 10 µM unless noted.
The next assay has as its system RPMI-8226 leukemia. Conditions: 10 µM unless noted.
The test system of the next assay is OVCAR-8 ovarian. The conditions noted are these: 10 µM unless noted.
Another assay deals with OVCAR-5 ovarian. Conditions: 10 µM unless noted.
The subject of a further assay is OVCAR-4 ovarian. Conditions: 10 µM unless noted.
The subject of another assay is SK-OV-3 ovarian. The conditions noted are these: 10 µM unless noted.
Another assay deals with IGROV1 ovarian. Conditions: 10 µM unless noted.
In the next assay the test system is OVCAR-3 ovarian. The conditions noted are these: 10 µM unless noted.
The test system of another assay is HS 578T breast. The conditions noted are these: 10 µM unless noted.
Another assay has as its system NCI/ADR-RES ovarian. Conditions: 10 µM unless noted.

As to `COc1ccccc1/C=C/C=N/NC1=NC2C(S1)N(C)C(=O)N2c1ccccc1` (stereo unspecified), the growth in the assay with SK-MEL-2 melanoma was 67.6%; in the assay with EKVX NSCLC, 39.4%; in the assay with SN12C renal it was 20.6%; in the assay with UO-31 renal it was 35.9%; in the assay with TK-10 renal, 68.6%; in the assay on ACHN renal, 24.7%. Further, the growth in the assay with CAKI-1 renal is 46.4%; in the assay on CCRF-CEM leukemia it was 14.3%; in the assay with MOLT-4 leukemia it was 4.1% (active); with SR leukemia, 16.7%; in the assay with RPMI-8226 leukemia, 18.9%; in the assay on OVCAR-8 ovarian, 24.4%. In addition, the growth in the assay with OVCAR-5 ovarian is 33.3%; in the assay with OVCAR-4 ovarian, 56.8%; with SK-OV-3 ovarian it was 62.4%; with IGROV1 ovarian it was 19.4%; with OVCAR-3 ovarian, -27.2% (active); in the assay on HS 578T breast it was 25.5%. Also, the growth with NCI/ADR-RES ovarian was 10.4%.
For `C/C(=N/Nc1nc(N/N=C(/C)c2ccc([N+](=O)[O-])cc2)nc(N2CCOCC2)n1)c1ccc([N+](=O)[O-])cc1`, the growth was 96.4% in the assay with SK-MEL-2 melanoma; 68.1% with EKVX NSCLC; 73.7% in the assay with SN12C renal; 80.8% in the assay on UO-31 renal; 127% with TK-10 renal; 66.1% with ACHN renal. Further, the growth in the assay with CAKI-1 renal was 77.9%; in the assay on CCRF-CEM leukemia, 61.6%; in the assay on MOLT-4 leukemia, 78.9%; in the assay with SR leukemia, 113%; with RPMI-8226 leukemia, 64.7%; in the assay on OVCAR-8 ovarian it was 63.6%. Further, the growth with OVCAR-5 ovarian is 95.5%; in the assay with OVCAR-4 ovarian it was 77.6%; with SK-OV-3 ovarian it was 113%; in the assay on IGROV1 ovarian it was 93.8%; in the assay with OVCAR-3 ovarian it was 88.4%; with HS 578T breast it was 78.7%. For the same compound, in the assay on NCI/ADR-RES ovarian, the growth is 68.7%.
Regarding `CNC(=O)c1c(NC(=O)c2ccc(F)cc2F)sc2c1CCC(=O)C2`, the growth with SK-MEL-2 melanoma was -4.48% (active); in the assay with EKVX NSCLC, 14.5%; with SN12C renal it was 17.5%; with UO-31 renal, -94% (active); with TK-10 renal, 38.7%; in the assay on ACHN renal, 1.41% (active). In addition, the growth in the assay on CAKI-1 renal was -3.18% (active); with CCRF-CEM leukemia it was 4.01% (active); in the assay with MOLT-4 leukemia it was 2.03% (active); in the assay on SR leukemia, 1.58% (active); in the assay on RPMI-8226 leukemia, -12.3% (active); in the assay with OVCAR-8 ovarian, 13.9%. In addition, the growth was 0.937% (active) in the assay on OVCAR-5 ovarian; -40.6% (active) with OVCAR-4 ovarian; -4.66% (active) in the assay with SK-OV-3 ovarian; 22.8% in the assay on IGROV1 ovarian; 0.976% (active) with OVCAR-3 ovarian; 24.5% in the assay with HS 578T breast. In addition, in the assay with NCI/ADR-RES ovarian, the growth is 5.72% (active).
`CCNC(=O)Oc1ccc(/C(=C(/C)c2ccc(Cl)cc2)c2ccc(OCCN(C)C)cc2)cc1`: the growth in the assay with SK-MEL-2 melanoma is 98%; in the assay on EKVX NSCLC, 72.1%; in the assay with SN12C renal, 77.8%; in the assay with UO-31 renal, 61.7%; with TK-10 renal, 92%; in the assay with ACHN renal, 91.4%. Moreover, the growth in the assay with CAKI-1 renal was 73.4%; in the assay with CCRF-CEM leukemia, 66.7%; in the assay with MOLT-4 leukemia, 50.4%; in the assay with SR leukemia, 42.4%; in the assay on RPMI-8226 leukemia it was 19.3%; in the assay on OVCAR-8 ovarian, 87.9%. For the same compound, the growth is 84.9% in the assay on OVCAR-5 ovarian; 71.6% in the assay with OVCAR-4 ovarian; 94.2% in the assay on SK-OV-3 ovarian; 64.4% with IGROV1 ovarian; 77.8% with OVCAR-3 ovarian; 74.9% in the assay with NCI/ADR-RES ovarian.
Take `N/C(=N\OC(=O)CSc1nc2ccccc2s1)c1ccc(Cl)cc1`: the growth is 101% in the assay on SK-MEL-2 melanoma; 86.6% with EKVX NSCLC; 102% with SN12C renal; 76.6% with UO-31 renal; 127% with TK-10 renal; 91.4% in the assay on ACHN renal. The growth in the assay on CAKI-1 renal is 83.4%; in the assay on CCRF-CEM leukemia it was 102%; in the assay with MOLT-4 leukemia, 96.7%; in the assay with SR leukemia it was 84.8%; in the assay on RPMI-8226 leukemia it was 99.4%; in the assay on OVCAR-8 ovarian it was 98%. Moreover, the growth was 100% in the assay with OVCAR-5 ovarian; 107% in the assay with OVCAR-4 ovarian; 101% in the assay with SK-OV-3 ovarian; 89% in the assay on IGROV1 ovarian; 111% in the assay with OVCAR-3 ovarian; 97% in the assay on HS 578T breast. Also, in the assay with NCI/ADR-RES ovarian, the growth was 101%.
With `C=C(C)[C@@H]1CC[C@]2(COS(C)(=O)=O)CC[C@]3(C)[C@H](CC[C@@H]4[C@@]5(C)CCCNC(C)(C)[C@@H]5CC[C@]43C)[C@@H]12`, the growth in the assay on SK-MEL-2 melanoma is 94.7%; with EKVX NSCLC, 89.2%; in the assay with SN12C renal, 76%; in the assay on UO-31 renal, 81.5%; with TK-10 renal it was 107%; in the assay on ACHN renal, 99.2%. The growth was 86.8% with CAKI-1 renal; 71.4% in the assay on CCRF-CEM leukemia; 29.5% with MOLT-4 leukemia; -1.07% (active) in the assay on SR leukemia; 44.9% with RPMI-8226 leukemia; 92.1% in the assay with OVCAR-8 ovarian. Moreover, the growth in the assay with OVCAR-5 ovarian is 92.5%; in the assay with OVCAR-4 ovarian it was 95.8%; with SK-OV-3 ovarian, 107%; with IGROV1 ovarian, 78.2%; in the assay with OVCAR-3 ovarian, 92.2%; in the assay with HS 578T breast, 91.4%. Moreover, the growth in the assay with NCI/ADR-RES ovarian is 92%.
For the compound `NC(=O)C(=Cc1ccc(Cl)cc1)C(N)=O`, the growth with SK-MEL-2 melanoma was 87.3%; in the assay with EKVX NSCLC, 59.8%; with SN12C renal, 45.3%; in the assay with UO-31 renal, 57.6%; in the assay with TK-10 renal, 67.9%; in the assay with ACHN renal, 59.4%. Besides, the growth in the assay on CAKI-1 renal was 49.2%; with CCRF-CEM leukemia, 57%; in the assay with MOLT-4 leukemia it was 74.6%; with SR leukemia, 53.3%; in the assay with RPMI-8226 leukemia it was 41.9%; in the assay with OVCAR-8 ovarian it was 65.6%. In addition, the growth in the assay on OVCAR-5 ovarian was 78.2%; in the assay on OVCAR-4 ovarian, 62.3%; with SK-OV-3 ovarian, 117%; in the assay on IGROV1 ovarian, 59.1%; with OVCAR-3 ovarian, 52%; in the assay on HS 578T breast, 89.7%. Further, the growth in the assay with NCI/ADR-RES ovarian was 57.1%.
For `Oc1ccccc1/C=N/Nc1nc(N/N=C/c2ccccc2O)nc(N2CCOCC2)n1`, the growth in the assay with SK-MEL-2 melanoma is 72%; with EKVX NSCLC, 22.2%; in the assay on SN12C renal it was 27.2%; with UO-31 renal it was 19.8%; in the assay with TK-10 renal it was 47.9%; with ACHN renal, 28.1%. Further, the growth in the assay with CAKI-1 renal is 4.56% (active); in the assay on CCRF-CEM leukemia, 42.3%; with MOLT-4 leukemia, 45.1%; in the assay on SR leukemia, 16%; in the assay with RPMI-8226 leukemia, 53.6%; in the assay on OVCAR-8 ovarian it was 12.7%. Also, the growth in the assay with OVCAR-5 ovarian was 37%; in the assay on OVCAR-4 ovarian, -11.7% (active); in the assay with SK-OV-3 ovarian, 11.9%; in the assay with IGROV1 ovarian, 37%; in the assay on OVCAR-3 ovarian, 33.6%; with HS 578T breast it was 47%. Also, in the assay with NCI/ADR-RES ovarian, the growth was 22.9%.
